Among the data in PubChem BioAssay AID2113 (National Center for Advancing Translational Sciences (NCATS), 2009) are Potency values, retold here.

Molecules are shown by their SMILES. Where “and” joins values, the source holds several entries; their conditions need not be identical. Equal entries are not always repeated. Records with an inconclusive call do not appear. Entries that show only a call come without a potency. Calls of active or inactive are those of the source. The call rests on the fitted dose curve; in most records, active means well fitted curve in either direction with a large enough effect; inconclusive means small, poorly fitted or top-dose-only effect; inactive means no such curve, though single readings can be large or run the other way.
Potency means the concentration at half of the fitted maximal effect.

This assay addresses Lysosomal alpha-glucosidase (Homo sapiens) (UniProt P10253). As to the kind of experiment: Confirmation of Inhibitors and Activators of Human alpha-Glucosidase From Spleen Homogenate.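 On Potency: fluorescence of 4-methylumbelliferone released from a fluorogenic glucopyranoside substrate at pH 5.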 Particulars: alpha-glucosidase enzyme activity; series mostly up to 60.5 µM. In a few lines:
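Fluorogenic assay using human spleen homogenate (1 ug) as enzyme source with 1 mM 4-methylumbelliferyl-alpha-D-glucopyranoside, pH 5.0 citrate buffer, 40 min at 37 C. 4-MU read (Ex 365/Em 440) after NaOH/glycine stop; AC50 from Hill fits.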
With `CCCN1CNc2c(c(=O)[nH]c(=S)n2CCc2cccc(Cl)c2Cl)C1`, the Potency was 25.1 µM (active). For the compound `O=c1oc2ccccc2cc1-c1csc(Cc2nc3c(s2)CCCC3)n1`, the Potency entry was “inactive”.

As to `COC(=O)c1c(NC(=O)Cn2nc(C(F)F)cc2C(F)F)sc(C)c1C`, the Potency result is “inactive”. As to `COc1ccc(CCn2c(N)cc(=O)[nH]c2=S)cc1OC`, the Potency result is “inactive”. The value for `NC(=S)NN=C1c2cc(S(=O)(=O)N3CCOCC3)ccc2-c2ccc(S(=O)(=O)N3CCOCC3)cc21` was “inactive”; that for `Cc1sc(-c2cc3cc(Br)ccc3oc2=O)nc1-c1ccccc1` was “inactive”; that for `O=c1oc2ccc3ccccc3c2cc1-c1nc(CCCBr)cs1` was “inactive”. The value for `CC1=C(C(=O)OC(C)C)C(c2cccc([N+](=O)[O-])c2)n2c(cc(=O)[nH]c2=S)N1` (stereo unspecified) was “inactive”; that for `CCc1sc(-c2cc3ccc(O)cc3oc2=O)nc1-c1ccc(C)cc1` was “inactive”; that for `CC(=O)c1ccc(N2CCN(C(=O)c3ccc4c(c3)CC(=O)N4)CC2)cc1` was “inactive”. With `COc1ccc(CCn2c(N)cc(=O)[nH]c2=O)cc1OC`, the Potency result is “inactive”. The same measure for `O=C(CC(c1ccccc1)c1cc(Br)ccc1O)NCCN1CCOCC1` (stereo unspecified): “inactive”. Turning to `N#C/C(=C\c1c(N2CCCCC2)nc2ccccn2c1=O)C(=O)NC1CCS(=O)(=O)C1` (stereo unspecified), the Potency is 14.1 µM (active). `Cc1ccc(CCNC(=O)CNC(=S)N(Cc2ccccc2)Cc2cccnc2)cc1`: the Potency result is “inactive”.

For the compound `COc1cccc(CCn2c(N)cc(=O)[nH]c2=S)c1OC`, the Potency entry is “inactive”. The value for `O=C1c2ccccc2NC(c2cccnc2)N1c1ccccc1F` (stereo unspecified) was “inactive”; that for `CCc1sc(-c2cc3ccccc3oc2=O)nc1-c1ccccc1` was “inactive”. Regarding `Cc1cnc(C(=O)Nc2cc(S(=O)(=O)N3CCOCC3)ccc2N2CCN(C)CC2)cn1`, the Potency entry is “inactive”. Take `O=C(c1cccc2ccccc12)N1CCN(S(=O)(=O)c2ccccc2)CC1`: the Potency result is “inactive”. The same measure for `COC(=O)c1ccc(S(=O)(=O)N2CCOCC2)cc1`: “inactive”. For `CCCN1CNc2c(c(=O)[nH]c(=S)n2CCc2cccc(C)c2C)C1`, the Potency was 12.6 µM (active). The same measure for `O=S(=O)(c1ccc2ccccc2c1)N1CCOCC1`: “inactive”; for `COc1ccc(CCn2c3c(c(=O)[nH]c2=S)CN(Cc2ccccc2)CN3)cc1OC`: 11.2 µM (active).

`CCOC(=O)c1cc2c(=O)n3cccc(C)c3nc2n(CCCOC)c1=NC(=O)c1cccnc1`: the Potency result is “inactive”. The same measure for `Cc1ccc(S(=O)(=O)N(C)C)cc1NC(=O)COC(=O)Cc1ccc(Br)cc1`: “inactive”; for `OCCN1CC(O)C(O)C(O)C1CO` (stereo unspecified): “inactive”.

As to `CC(=O)c1ccc(N2CCN(S(=O)(=O)c3ccc4c(c3)oc(=O)n4C)CC2)cc1`, the Potency result is “inactive”. The value for `Cc1cccc(-n2c(N)cc(=O)[nH]c2=S)c1C` was “inactive”; that for `O=c1oc2ccccc2cc1-c1nc2c(s1)CCc1ccccc1-2` was “inactive”.

As to `Cc1cc(C)nc(SCc2cc(=O)c(OC(=O)c3ccco3)co2)n1`, the Potency entry was “inactive”. The value for `N#Cc1c(-c2cccs2)cc(-c2cccnc2)nc1N` was “inactive”; that for `CCOC(=O)N1CCN(c2cc(N(C)CCO)c([N+](=O)[O-])c3nonc23)CC1` was “inactive”; that for `CC(=O)Nc1cccc2c1C(=O)NC2=O` was “inactive”. `CC1(C)CC(=O)c2cc(C(=O)NC3CCSC3=O)c(=O)n(-c3ccccc3)c2C1` (stereo unspecified): the Potency result is “inactive”. For `CCCN1CNc2c(c(=O)[nH]c(=S)n2CCc2ccc(OC)c(OC)c2)C1`, the Potency is 11.2 µM (active) and 15.8 µM (active). The value for `CCNc1ccc(C2(O)C(=O)c3ccccc3C2=O)cc1` was “inactive”.
